Drawing on PubChem BioAssay, this text covers composite z-score and z-score for four molecules.

The test system of experiment [1] is Wnt5a (protein binding on small-molecule microarray). In words: small molecules binding Wnt5a protein – biophysical, small-molecule microarray, 635/667 nm fluorescence, primary screen (AID 1142).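 Also: fluorescence read at 667 nm with signal to noise per printed feature.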 Conditions: 635 nm fluorescence, higher = more signal.
A short description of experiment [2]: ATP-based viability of Huh7 replicon cells – cell-based, CellTiter-Glo luminescence, basal, 48 h, cytotoxicity control for HCV replication inhibitor project, primary screen (AID 1143).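 Also: Huh7 hepatoma cells carrying a hepatitis C replication reporter with no stimulus; test concentration not given here.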 Conditions: higher = more signal, called active from +8 up or from −8 down. (In general: In antiviral work, replicon cells carry a viral genome segment that copies itself.)
A short description of experiment [3]: basal CRE-LacZ reporter activity in PC12 – cell-based, unstimulated, primary screen (AID 1145). To be noted: no forskolin, luminescence, 4.5 h, higher = more signal, called active from +8 up or from −8 down.
The nature of experiment [4]: forskolin-driven CRE-LacZ activity in PC12 – cell-based, CRE-LacZ reporter, forskolin-stimulated, primary screen (AID 1146).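 Also: PC12 cells with 6xCRE LacZ reporter stimulated by forskolin 10 µM; beta-galactosidase reporter signal reflecting CREB driven transcription.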 Conditions: luminescence, 4.5 h, higher = more signal, called active from +8 up or from −8 down.
Experiment [5] concerns the target Streptavidin (Streptomyces avidinii) (UniProt P22629). Briefly: compounds binding control protein streptavidin – biophysical, small-molecule microarray, 635/667 nm fluorescence, artefact control for SMM compound annotation, primary screen (AID 1147).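 Also: signal reflects streptavidin binding to arrayed compounds as a control protein.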 To be noted: higher = more signal.
Experiment [6] in a line: probe aInhba binding on compound microarray – biochemical, small-molecule microarray, 635/667 nm fluorescence, primary screen (AID 1148).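 Also: score merges 667nm spot fluorescence with signal-to-noise for antibody binding to printed compounds.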 To be noted: higher = more signal.
Experiment [7] concerns the target Torsin-1A (Homo sapiens) (UniProt O14656). In words: TOR1A wild-type binding on microarray – cell lysate, small-molecule microarray, lysate, 635/667 nm, primary screen (AID 1149). To be noted: COS7 hTOR1A-WT lysate, 635 nm fluorescence, higher = more signal.
Experiment [8] shares this target. Briefly: torsin A mutant lysate binding on microarrays – cell lysate, small-molecule microarray, COS7 lysate, 635/667 nm fluorescence, primary screen (AID 1150).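 Also: score pools 667 nm emission and signal to noise measuring lysate protein binding.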 Conditions: COS7 hTOR1A mutant lysate, 635 nm fluorescence, higher = more signal.
The subject of experiment [9] is Sonic hedgehog protein (Shh). Briefly: Sonic hedgehog microarray binding compounds – biochemical, small-molecule microarray, 635/667 nm fluorescence, primary screen (AID 1151).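 Also: Shh protein binding to compounds spotted on small-molecule microarray slides; score combines spot fluorescence intensity with signal-to-noise across triplicate slides.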 To be noted: 635 nm fluorescence, higher = more signal.
Experiment [10] in a line: optical density shifts of acrAB sulA E. coli – strain DRC41, OD650, 48 h, E. coli filamentation inducer project, primary screen (AID 1152).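 Also: E. coli MC1000 strain DRC41 lacking acrAB efflux pump and sulA.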 To be noted: higher = more signal, called active from +8 up or from −8 down.
A short description of experiment [11]: probe aLefty1 binding on compound microarray – biochemical, small-molecule microarray, 635/667 nm fluorescence, primary screen (AID 1153).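 Also: score merges spot fluorescence with signal-to-noise ratio from the scanned slide images.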 Conditions: higher = more signal.
Experiment [12] in a line: plasmodial surface anion channel blockers, osmotic lysis – cell-based, P. falciparum Indochina, OD700, 1 h, primary screen (AID 1154). Conditions: P. falciparum Indochina infected RBC osmotic lysis, higher = more signal, called active from +8 up or from −8 down.
The nature of experiment [13]: plasmodial surface anion channel blockers, osmotic lysis – cell-based, P. falciparum Indochina, OD700, 2 h, primary screen (AID 1155).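 Also: lysis reports solute entry through the parasite surface anion channel PSAC.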 To be noted: P. falciparum Indochina infected erythrocytes, higher = more signal, called active from +8 up or from −8 down.
Experiment [14] can be described thus: changes in parasitized red cell lysis, either direction – P. falciparum Indochina, OD700, 3 h, PSAC antagonist project, primary screen (AID 1156). Conditions: P. falciparum-infected erythrocytes, osmotic lysis, higher = more signal, called active from +8 up or from −8 down.
Experiment [15] is described as follows: plasmodial surface anion channel blockers, osmotic lysis – cell-based, P. falciparum Indochina, OD700, 18 h, primary screen (AID 1157). Conditions: P. falciparum Indochina infected erythrocytes, osmotic lysis OD700, 18 h; higher = more signal, called active from +8 up or from −8 down.
Experiment [16] in a line: S6 kinase pathway phospho-S6 level changes – cell-based, A549, cytoblot, luminescence, serum-stimulated, primary screen (AID 1158).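 Also: serum-stimulated A549 lung adenocarcinoma cells; signal is phosphorylated S6 detected by cytoblot immunostaining with HRP secondary.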 Conditions: 5 h, higher = more signal.
The target in experiment [17] is NADPH oxidase 2 (Homo sapiens) (UniProt P04839). Briefly: compounds shifting NOX2 Amplex Red fluorescence – cell-based, HEK293-NOX2, PMA-stimulated, NOX inhibitor project, primary screen (AID 1159). Also: test concentration not given here. Conditions: 45 min, higher = more signal, called active from +8 up or from −8 down.
Chain of NADPH oxidase 2 (Homo sapiens) (P04839 whole entry, looked up): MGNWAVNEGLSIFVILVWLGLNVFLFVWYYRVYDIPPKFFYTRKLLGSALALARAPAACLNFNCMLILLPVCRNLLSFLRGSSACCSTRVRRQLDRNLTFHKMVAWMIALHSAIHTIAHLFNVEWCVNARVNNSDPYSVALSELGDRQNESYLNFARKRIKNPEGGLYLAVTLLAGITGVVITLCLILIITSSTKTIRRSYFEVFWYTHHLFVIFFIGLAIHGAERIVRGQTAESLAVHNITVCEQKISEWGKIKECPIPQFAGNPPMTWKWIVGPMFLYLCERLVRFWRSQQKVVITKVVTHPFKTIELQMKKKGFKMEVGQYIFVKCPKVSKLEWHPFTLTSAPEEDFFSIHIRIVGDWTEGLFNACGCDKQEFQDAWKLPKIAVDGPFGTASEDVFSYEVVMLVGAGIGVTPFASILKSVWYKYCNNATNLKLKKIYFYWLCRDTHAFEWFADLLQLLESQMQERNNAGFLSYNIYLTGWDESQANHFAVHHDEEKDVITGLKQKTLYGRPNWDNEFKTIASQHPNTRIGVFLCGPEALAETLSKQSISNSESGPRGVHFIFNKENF
Experiment [18] deals with NADPH oxidase 4 (Homo sapiens) (UniProt Q9NPH5). In words: compounds shifting NOX4 Amplex Red fluorescence – cell-based, HEK293-NOX4, tetracycline-induced, NOX inhibitor project, primary screen (AID 1160). To be noted: HEK293-NOX4, Amplex Red H2O2 fluorescence, 45 min; higher = more signal, called active from +8 up or from −8 down.
Chain of NADPH oxidase 4 (Homo sapiens) (Q9NPH5 whole entry, looked up): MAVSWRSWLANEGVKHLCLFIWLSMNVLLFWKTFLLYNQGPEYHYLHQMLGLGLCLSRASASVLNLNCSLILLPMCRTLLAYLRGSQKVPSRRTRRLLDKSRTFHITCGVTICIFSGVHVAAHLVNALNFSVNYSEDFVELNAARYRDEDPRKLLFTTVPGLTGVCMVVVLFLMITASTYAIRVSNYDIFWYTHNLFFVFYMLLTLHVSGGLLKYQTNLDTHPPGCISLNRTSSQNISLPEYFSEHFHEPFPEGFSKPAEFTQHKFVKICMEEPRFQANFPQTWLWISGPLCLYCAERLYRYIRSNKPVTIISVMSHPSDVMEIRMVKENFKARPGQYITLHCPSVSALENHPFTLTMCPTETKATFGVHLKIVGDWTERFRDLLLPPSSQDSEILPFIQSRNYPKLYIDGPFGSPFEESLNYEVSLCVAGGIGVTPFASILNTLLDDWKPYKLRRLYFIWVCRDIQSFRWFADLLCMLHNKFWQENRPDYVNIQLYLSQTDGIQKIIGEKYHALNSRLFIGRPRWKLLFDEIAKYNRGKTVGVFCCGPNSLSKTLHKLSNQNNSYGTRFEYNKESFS
The target of experiment [19] is NADPH oxidase 5 (Homo sapiens) (UniProt Q96PH1). Briefly: compounds shifting NOX5 Amplex Red fluorescence – cell-based, HEK293-NOX5, NOX inhibitor project, primary screen (AID 1161). Conditions: HEK293-NOX5, ionomycin, 45 min, higher = more signal.
Chain of NADPH oxidase 5 (Homo sapiens) (Q96PH1 whole entry, looked up): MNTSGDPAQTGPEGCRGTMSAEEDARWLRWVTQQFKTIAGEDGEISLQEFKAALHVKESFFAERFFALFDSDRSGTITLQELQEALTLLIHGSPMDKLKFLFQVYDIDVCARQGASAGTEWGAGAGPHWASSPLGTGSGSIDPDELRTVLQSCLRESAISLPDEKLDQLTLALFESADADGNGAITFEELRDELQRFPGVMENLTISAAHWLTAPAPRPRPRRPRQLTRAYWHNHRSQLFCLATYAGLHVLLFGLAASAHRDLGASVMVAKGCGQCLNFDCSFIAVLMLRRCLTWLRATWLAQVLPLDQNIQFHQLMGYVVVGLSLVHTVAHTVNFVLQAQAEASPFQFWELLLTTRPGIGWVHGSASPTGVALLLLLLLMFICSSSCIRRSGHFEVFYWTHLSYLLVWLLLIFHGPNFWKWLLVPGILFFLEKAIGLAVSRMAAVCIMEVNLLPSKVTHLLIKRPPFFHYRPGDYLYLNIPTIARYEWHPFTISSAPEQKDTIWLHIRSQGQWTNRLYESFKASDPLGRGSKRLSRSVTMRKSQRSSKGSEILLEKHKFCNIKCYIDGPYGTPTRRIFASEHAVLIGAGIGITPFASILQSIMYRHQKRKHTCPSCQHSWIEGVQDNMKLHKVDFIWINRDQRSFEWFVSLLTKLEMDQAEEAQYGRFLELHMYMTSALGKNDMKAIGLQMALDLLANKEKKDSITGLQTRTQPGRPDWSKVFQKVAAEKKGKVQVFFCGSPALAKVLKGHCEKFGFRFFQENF
The nature of experiment [20]: compound effects on lung adenocarcinoma cell viability – A549, calcein-AM fluorescence, 48 h, basal, profiling panel (AID 1162). Also: test concentration not given here. To be noted: higher = more signal.

Activity calls are given as the source filed them.

Chain of Torsin-1A (Homo sapiens) (O14656 whole entry, looked up): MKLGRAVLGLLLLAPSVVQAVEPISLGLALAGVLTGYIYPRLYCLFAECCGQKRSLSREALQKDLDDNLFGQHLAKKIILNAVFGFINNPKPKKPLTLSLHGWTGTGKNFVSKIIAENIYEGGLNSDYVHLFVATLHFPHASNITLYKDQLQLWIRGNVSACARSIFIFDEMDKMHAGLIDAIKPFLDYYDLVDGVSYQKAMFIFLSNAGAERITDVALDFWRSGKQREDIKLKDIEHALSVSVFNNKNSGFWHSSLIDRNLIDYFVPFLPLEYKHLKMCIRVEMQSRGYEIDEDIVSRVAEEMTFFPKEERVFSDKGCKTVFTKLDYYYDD
Chain of Streptavidin (Streptomyces avidinii) (P22629 whole entry, looked up): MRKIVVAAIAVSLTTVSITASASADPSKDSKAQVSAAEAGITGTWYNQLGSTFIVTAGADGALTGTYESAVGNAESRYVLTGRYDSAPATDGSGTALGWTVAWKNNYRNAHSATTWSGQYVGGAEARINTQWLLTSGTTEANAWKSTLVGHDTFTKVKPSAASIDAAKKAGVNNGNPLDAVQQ

As for `O=C1c2ccccc2[C@@]2(Cc3ccccc3N(CC(F)(F)F)C2=O)[C@H](c2ccc(CO)cc2)N1Cc1ccccc1C(F)(F)F`, the composite z-score in experiment [1] was -0.388; in experiment [5], -1.04; in [6], -0.224; in [7], -1.41; in experiment [8], -0.322; in experiment [9], -0.643. This molecule also came in with a composite z-score in experiment [11] of -0.23. Besides, the z-score in experiment [2] was -1.02 (inactive); in experiment [3], -0.556 (inactive); in experiment [4], -1.56 (inactive); in [10], 1.43 (inactive); in [12], 0.0937 (inactive); in experiment [13] it was -0.926 (inactive). Also, the z-score in experiment [14] was 0.593 (inactive); in [15], -1.39 (inactive); in experiment [16], 0.936; in experiment [17], 0.0968 (inactive); in experiment [18], 0.396 (inactive); in [19], 1.09. The z-score in experiment [20] was 1.73.
In the case of `O=C1O[C@H](c2ccccc2)[C@H](c2ccccc2)N2[C@H]1[C@@H](C(=O)Nc1nc3ccccc3s1)[C@]1(C(=O)Nc3ccc(C#CCCO)cc31)[C@H]2c1ccccc1OCCO`, the composite z-score in [1] turned out to be 0.81; in experiment [5] it was 1.11; in experiment [6] it was 0.279; in [7], 0.795; in [8], 0.778; in experiment [9], 0.384. In experiment [11], this molecule showed a composite z-score of 0.634. The z-score in experiment [2] is -2.88 (inactive); in experiment [3], 0.182 (inactive); in experiment [4] it was -0.428 (inactive); in [10], 2.34 (inactive); in experiment [12], 2.76 (inactive); in experiment [13] it was 2.95 (inactive). The z-score is 1.4 (inactive) in experiment [14]; 1.69 (inactive) in [15]; 0.503 in experiment [16]; 0.146 (inactive) in [17]; 0.228 (inactive) in [18]; 2.14 in experiment [19]. Besides, the z-score in [20] is -0.655.
`COCCCNC(=O)[C@@]1(Cc2ccccc2CN=[N+]=[N-])COC(c2ccc(OCCCO)cc2)=N1`: the composite z-score in [1] is 1.18; in experiment [5], 0.257; in experiment [6], 0.283; in [7], 1.22; in experiment [8] it was 0.669; in [9], 0.13. In experiment [11], this molecule showed a composite z-score of 0.961. Further, the z-score was -3.41 (inactive) in experiment [2]; -0.94 (inactive) in [3]; -2.58 (inactive) in experiment [4]; 2.58 (inactive) in [10]; 26.7 (active) in experiment [12]; 22 (active) in [13]. Further, the z-score was 3.17 (inactive) in [14]; 3.5 (inactive) in experiment [15]; 0.989 in experiment [16]; -2.47 (inactive) in [17]; -1.03 (inactive) in [18]; -2.89 in [19]. For the same molecule, the z-score in experiment [20] is 0.395.
Regarding `C[N+](C)(C)CCCC[C@@H]1NC(=O)[C@@H]2C[C@H](C(=O)NCCCCCNC(=O)CS)[C@H](c3ccc(O)cc3)N2C1=O`, the composite z-score in [1] is 0.684; in experiment [5], -0.101; in experiment [6], -0.128; in experiment [7], 0.348; in [8] it was 0.305; in experiment [9], 1.42. In experiment [11], this molecule yielded a composite z-score of -0.0536. The z-score was -0.244 (inactive) in experiment [2]; -0.398 (inactive) in experiment [3]; -0.757 (inactive) in experiment [4]; 1.18 (inactive) in [10]; 0.453 (inactive) in experiment [12]; -1.65 (inactive) in experiment [13]. In addition, the z-score in experiment [14] was -4.23 (inactive); in experiment [15], -2.4 (inactive); in [16], 1.4; in experiment [17], 0.621 (inactive); in [18], 0.774 (inactive); in [19], 2.12. The z-score in experiment [20] was -0.215.
